Laboratory results taken from PubChem BioAssay (Tox21).
Inconclusive results are not listed. The source made the active and inactive calls. Calls follow the shape of the dose curve; as a rule, active = well fitted curve in the direction sought with a large enough effect in the repeat runs; inconclusive = weak or mixed curves; inactive = no such curve, though single readings can be large; an effect the other way counts as inactive or inconclusive.

Experiments:
[1] = A CellTox Green Cytotoxicity Assay to monitor cytotoxicity in HepG2 cells - 16 hour (AID 1224876); also: nearly all actives have a fitted effect of over 45% in size
Procedure, shortened: (§1)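 HepG2 cells were seeded together with the CellTox Green dye at 600 cells/well, left 5 h at 37 C/5% CO2, then given compounds in DMSO. Fluorescence from dye bound to dead-cell DNA was read repeatedly over 40 h of treatment at 37 C.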

[2] = qHTS RealTime-Glo MT Cell Viability Assay in HepG2 cells - 32 hour (AID 1224877); also: nearly all actives have a fitted effect of over 55% in size
Procedure, shortened: (§2)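 HepG2 suspension premixed with RealTime-Glo reagents is plated at 600 cells per well and left 5 h at 37 C/5% CO2. Compounds in DMSO then go in, and bioluminescence reflecting viable cell number is recorded over 40 h.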

[3] = A CellTox Green Cytotoxicity Assay to monitor cytotoxicity in HepG2 cells - 24 hour (AID 1224878); also: nearly all actives have a fitted effect of over 45% in size
Procedure, shortened: as §1

[4] = A CellTox Green Cytotoxicity Assay to monitor cytotoxicity in HepG2 cells - 40 hour (AID 1224879); also: nearly all actives have a fitted effect of over 40% in size
Procedure, shortened: as §1

[5] = qHTS RealTime-Glo MT Cell Viability Assay in HEK293 cells - 0 hour (AID 1224880); also: top concentration of the series differs between compounds; nearly all actives have a fitted effect of over 45% in size
Procedure, shortened: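 HEK293 cells mixed with RealTime-Glo reagents (NanoLuc plus cell-permeant prosubstrate) at 600 cells/well, preincubated 5 h at 37 C/5% CO2, then given 23 nL compound in DMSO. Nonlytic luminescence from viable cells was read at 0, 8, 16, 24, 32 and 40 h.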

[6] = A CellTox Green Cytotoxicity Assay to monitor cytotoxicity in HEK293 cells - 32 hour (AID 1224881); also: nearly all actives have a fitted effect of over 40% in size
Procedure, shortened: (§3)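 HEK293 cells premixed with CellTox Green dye were seeded at 600 cells/well and left 5 h at 37 C/5% CO2 before pin transfer of 23 nL compound in DMSO. Fluorescence from dye bound to dead-cell DNA was read during 40 h treatment.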

[7] = A CellTox Green Cytotoxicity Assay to monitor cytotoxicity in HepG2 cells - 0 hour (AID 1224882); also: nearly all actives have a fitted effect of over 35% in size
Procedure, shortened: as §1

[8] = A CellTox Green Cytotoxicity Assay to monitor cytotoxicity in HepG2 cells - 32 hour (AID 1224883); also: nearly all actives have a fitted effect of over 50% in size
Procedure, shortened: as §1

[9] = A CellTox Green Cytotoxicity Assay to monitor cytotoxicity in HEK293 cells - 8 hour (AID 1224884); also: nearly all actives have a fitted effect of over 35% in size
Procedure, shortened: as §3

[10] = qHTS RealTime-Glo MT Cell Viability Assay in HepG2 cells - 16 hour (AID 1224885); also: nearly all actives have a fitted effect of over 50% in size
Procedure, shortened: as §2
% is scaled to controls: 0 for no effect and ±100 for the full control effect.

CC(=O)OC(C)(C)Cc1ccccc1
inactive: Potency [1] | outcome [2] | Potency [3] | Potency [4] | outcome [5] | Potency [6] | Potency [7] | Potency [8] | Potency [9] | outcome [10]

CCN1CN(CC)CN(CC)C1
inactive: Potency [1] | outcome [2] | Potency [3] | Potency [4] | outcome [5] | Potency [6] | Potency [7] | Potency [8] | Potency [9] | outcome [10]

CC(=O)c1ccc(OCC(=O)N2CCCCC2)cc1
inactive: Potency [1] | outcome [2] | Potency [3] | Potency [4] | outcome [5] | Potency [6] | Potency [7] | Potency [8] | Potency [9] | outcome [10]

C=C[C@@H](C)CCC=C(C)C
inactive: Potency [1] | outcome [2] | Potency [3] | Potency [4] | outcome [5] | Potency [6] | Potency [7] | Potency [8] | Potency [9] | outcome [10]

C=CCOCC(O)CCl (stereo not given)
inactive: Potency [1] | outcome [2] | Potency [3] | Potency [4] | outcome [5] | Potency [6] | Potency [7] | Potency [8] | Potency [9] | outcome [10]

Nc1c(NC/C=C\COc2cc(CN3CCCCC3)ccn2)c(=O)c1=O
inactive: cytotoxicity increase [1] -12.5% [at 15.8 µM] | activity change, negative = cytotoxic [2] 0.449% [at 15.8 µM] | cytotoxicity [3] -15.2% [at 15.8 µM] | cytotoxicity increase [4] -13.3% [at 15.8 µM] | activity change, negative = cytotoxicity [5] 11.6% [at 15.8 µM] | cytotoxicity increase [6] 6.07% [at 15.8 µM] | cytotoxicity [7] -10.4% [at 15.8 µM] | cytotoxicity increase [8] -13.1% [at 15.8 µM] | cytotoxicity increase [9] 3.26% [at 15.8 µM] | activity change, negative = cytotoxic [10] 3.45% [at 15.8 µM]

COCCOCCOCCOC
inactive: Potency [1] | outcome [2] | Potency [3] | Potency [4] | outcome [5] | Potency [6] | Potency [7] | Potency [8] | Potency [9] | outcome [10]

O=c1cc(O)c(Cl)c[nH]1
inactive: Potency [1] | outcome [2] | Potency [3] | Potency [4] | outcome [5] | Potency [6] | Potency [7] | Potency [8] | Potency [9] | outcome [10]

CN[C@@H]1[C@H](O)[C@H](NC)[C@H]2O[C@@]3(O)C(=O)C[C@@H](C)O[C@H]3O[C@@H]2[C@H]1O
inactive: Potency [1] | outcome [2] | Potency [3] | Potency [4] | outcome [5] | Potency [6] | Potency [7] | Potency [8] | Potency [9] | outcome [10]

FC(F)(F)c1ccc(Cl)cc1Cl
inactive: Potency [1] | outcome [2] | Potency [3] | Potency [4] | outcome [5] | Potency [6] | Potency [7] | Potency [8] | Potency [9] | outcome [10]

CC(C)C(=O)Nc1cccc(C(F)(F)F)c1
inactive: Potency [1] | outcome [2] | Potency [3] | Potency [4] | outcome [5] | Potency [6] | Potency [7] | Potency [8] | Potency [9] | outcome [10]

C=COCCOCCOC=C
inactive: Potency [1] | outcome [2] | Potency [3] | Potency [4] | outcome [5] | Potency [6] | Potency [7] | Potency [8] | Potency [9] | outcome [10]

O=C(O)c1ccccc1C(=O)OCc1ccccc1
inactive: Potency [1] | outcome [2] | Potency [3] | Potency [4] | outcome [5] | Potency [6] | Potency [7] | Potency [8] | Potency [9] | outcome [10]

CNCc1ccccc1
inactive: Potency [1] | outcome [2] | Potency [3] | Potency [4] | outcome [5] | Potency [6] | Potency [7] | Potency [8] | Potency [9] | outcome [10]

CCC(=O)OCCC(C)CCC=C(C)C (stereo not given)
inactive: Potency [1] | outcome [2] | Potency [3] | Potency [4] | outcome [5] | Potency [6] | Potency [7] | Potency [8] | Potency [9] | outcome [10]

CC(=O)OCC(=O)[C@@]1(O)[C@H](OC(C)=O)C[C@H]2[C@@H]3CCC4=CC(=O)C=C[C@]4(C)[C@@]3(F)[C@@H](O)C[C@@]21C
inactive: Potency [1] | outcome [2] | Potency [3] | Potency [4] | outcome [5] | Potency [6] | Potency [7] | Potency [8] | Potency [9] | outcome [10]

CCCCCC(=O)OCC
inactive: Potency [1] | outcome [2] | Potency [3] | Potency [4] | outcome [5] | Potency [6] | Potency [7] | Potency [8] | Potency [9] | outcome [10]

Cc1nc(C)nc(N2C[C@@H](C)N(c3ccnc([C@@H](C)O)n3)[C@@H](C)C2)n1
inactive: Potency [1] | outcome [2] | Potency [3] | Potency [4] | outcome [5] | Potency [6] | Potency [7] | Potency [8] | Potency [9] | outcome [10]

CCCCOC(=O)C(C)OC(=O)CCC (stereo not given)
inactive: Potency [1] | outcome [2] | Potency [3] | Potency [4] | outcome [5] | Potency [6] | Potency [7] | Potency [8] | Potency [9] | outcome [10]

CCCCCC1CCCC(=O)O1 (stereo not given)
inactive: Potency [1] | outcome [2] | Potency [3] | Potency [4] | outcome [5] | Potency [6] | Potency [7] | Potency [8] | Potency [9] | outcome [10]

O=C1NC2NC(=O)NC2N1 (stereo not given)
inactive: Potency [1] | outcome [2] | Potency [3] | Potency [4] | outcome [5] | Potency [6] | Potency [7] | Potency [8] | Potency [9] | outcome [10]

CC(=O)N1CCN(c2ccc(O)cc2)CC1
inactive: Potency [1] | outcome [2] | Potency [3] | Potency [4] | outcome [5] | Potency [6] | Potency [7] | Potency [8] | Potency [9] | outcome [10]
